Measured values as given in PubChem BioAssay AID1347076 (National Center for Advancing Translational Sciences (NCATS), 2019).
Hit rate of the full screen: of about 400,000 compounds, about 13,000 (3.2%) were called active. Another 18% or so got no clear call; they are omitted. Calls come from the whole dose curve; as a rule, active = well fitted cell-killing curve with a large enough effect; inconclusive = small, poorly fitted or top-dose-only effect, or effect the other way; inactive = flat fitted curve, though single readings scatter. The entries come from a sample that favours actives as a whole. Entries that show only a call come without a potency.

Assay: qHTS assay for MDR1-selective chemotherapeutics: Primary screen using the drug-selected MDR subline cells KB-V1; note: nearly all actives have a fitted effect of over 60% in size
Settings: KB-V1 MDR cells viability, CellTiter-Glo, 72 h; series mostly up to 46.1 µM
Source text: A prime difficulty in effectively treating cancer is the development of cellular resistance to multiple structurally unrelated anticancer drugs, a phenomenon known as multidrug resistance (MDR). […] Numerous strategies to overcome P-gp-mediated MDR have been explored, including the design of drugs that evade recognition and efflux, and development of inhibitors to block efflux and restore drug accumulation. […] An alternative approach is to exploit resistance by identifying drugs that target MDR cells over the non-resistant parental cells from which they were selected. […] The development of MDR1-selective agents represents a new strategy for resolving multidrug resistance, as it remains a long-standing clinical challenge for cancer chemotherapy.
Our goal is to identify compounds that selectively kill P-gp-expressing MDR cells. We will identify MDR1-selective compounds by comparing toxicity of compounds in the screening library against parental, drug-naive (KB-3-1) adenocarcinoma cells as well as their drug-selected MDR sub-line (KB-V1). The differential toxicity of compounds against these two cell lines will be used to identify MDR1-selective compounds, whose cytotoxicity is potentiated, rather than diminished, by P-gp expression. This assay will be utilized to conduct a quantitative high-throughput screen (qHTS) in collaboration with the NIH Chemical Genomics Center to identify selective agents, and probe hits arising from the screen will be validated using secondary assays and characterized through a well-established follow-up research program. This screen was run against the entire NCGC library collection of about 400,000 compounds.
NIH Molecular Libraries Probe Production Network [MLPCN]
NIH Chemical Genomics Center [NCGC]
PI: Michael Gottesman, National Cancer Institute, NIH
Briefly, 5 microL of media containing either KB-V1 cells (columns 1-2, 4-48) are dispensed into Greiner white, treated solid-bottom 1536-well assay plates (media-only control is added to column 3). Compounds are then transferred via Kalypsys pin tool equipped with 1536-pin array (10 nL slotted pins, V&P Scientific, San Diego, CA). Following addition of compound, the plates are incubated at 37 degrees C for 72 hours. CellTiter-Glo (2.5 µL/well) is then added, and the plates are read in a ViewLux reader (Perkin-Elmer, clear luminescence filter, 1 second exposure, 1x binning) following a 10 minute incubation. All cells are dispensed in DMEM phenol-red free media containing 10% FBS.
Library plates were screened starting from the lowest and proceeding to the highest concentration. Vehicle-only plates, with DMSO being pin-transferred to columns 5-48, will be inserted uniformly at the beginning and the end of each library in order to monitor and record any shifts in the background, which can be affected by reagent dispensers or loss in enzyme activity over time. Screening data will be corrected, normalized, and concentration-effect relationships will be derived by using publicly-available NCGC, NCATS curve fitting algorithms (http://ncgc.nih.gov/pub/openhts).
Potency is the fitted concentration of half-maximal effect.

| Compound | Potency |
| --- | --- |
| Cn1c(=O)c2c(nc(CN3CCOCC3)n2Cc2ccccc2)n(C)c1=O | inactive |
| NCCCNC(=S)NCCCN(Cc1ccc(Cl)cc1)c1ccc(Br)cn1 | inactive |
| O=C(Cn1nnc(-c2ccc(CN3CCOCC3)cc2)n1)NC1CCCCC1 | 23.1 µM (active) |
| CC(C)CN1CCC1(C)C(=O)Nc1ccc(OC(F)F)cc1 (centres undefined) | inactive |
| CC(C)C[C@H]1CN([C@@H](Cc2ccccc2)CN2CCC[C@@H]2CN2C(=O)C(=O)NC[C@@H]2Cc2ccc(O)cc2)C(=O)C(=O)N1CCc1ccccc1 | inactive |
| O=C(CCNS(=O)(=O)c1ccc(Br)cc1)NCC1CCCO1 (centres undefined) | inactive |
| CN(C)C1=C2C=CC=CC2/C(=C2/C=Cc3ccccc32)C=C1 (centres undefined) | inactive |
| CCOc1cc(-c2nc3cc(C)ccn3c2NCC2CCCO2)ccc1O (centres undefined) | 2.59 µM (active) |
| Cc1ccc(S(=O)(=O)N2CCN(S(=O)(=O)N3CCOCC3)CC2)cc1 | inactive |
| CCc1ccc(-c2cc(C(=O)NN3CCN(C)CC3)c3ccccc3n2)cc1 | inactive |
| c1ccc(-c2nnc(SCc3nc4ccccc4[nH]3)o2)cc1 | 20.6 µM (active) |
| COc1ccc(F)cc1S(=O)(=O)NCC(c1ccc2c(c1)OCO2)N1CCN(C)CC1 (centres undefined) | inactive |
| COc1cc(C)c(C)cc1S(=O)(=O)N1CCCc2ccccc21 | inactive |
| COc1ccc2ncc3c(-c4ccc(C)c(C)c4)nn(CC(=O)NC4CCCC4)c3c2c1 | inactive |
| Cc1ccc(NC(=O)CN(C)Cc2ccc(F)cc2)c([N+](=O)[O-])c1 | 9.2 µM (active) |
| COc1ccc(-c2c(C#N)cnc(C)c2C)c(O)c1OC | inactive |
| N=C1C(c2nc3ccccc3s2)=C(O)CN1NC(=O)c1ccc([N+](=O)[O-])cc1 | 18.4 µM (active) |
| COCOCCn1cc(CN2CCS(=O)(=O)N(Cc3ccc(-c4cccc(N(C)C)c4)cc3)C(CC(C)C)C2=O)nn1 (centres undefined) | inactive |
| Cc1cc(=O)oc2cc(OCC(=O)Nc3nnc(C4CC4)s3)ccc12 | inactive |
| COc1ccc(/C=C/c2ccccn2)cc1OC | inactive |
| COc1ccc(-c2nc(CCNC(=O)c3ccc(Br)o3)cs2)cc1 | inactive |
| COC(=O)Cc1[nH]n(-c2nc3ccccc3s2)c(=O)c1C(C)=Nc1ccc(OC)cc1 | 9.2 µM (active) |
| CC1(C(=O)NCc2ccc3c(c2)OCO3)CCN1CCc1ccccc1 (centres undefined) | inactive |
| CCOc1ccc(-c2cc3nc(C4CCN(C(=O)OC(C)(C)C)CC4)c(C(=O)Nc4cccc(CC)c4)cn3n2)cc1 | inactive |
| CCOc1ccccc1NC(=O)Cn1nnc(C(=O)Nc2ccc(C)c(C)c2)c1N | inactive |

| Compound | Potency |
| --- | --- |
| Cc1ccc(C(=O)NCCNC(=O)c2cnccn2)cc1 | inactive |
| CCOc1ccc(N(CC)S(=O)(=O)N2CCCC(C(=O)Nc3ccc(C(C)=O)cc3)C2)cc1 (centres undefined) | inactive |
| COCCNS(=O)(=O)c1cc(-c2nn3c(C)nnc3c3ccccc23)ccc1C | inactive |
| Cc1ccc(C(C)C)cc1OCC(=O)Nc1ccccc1N1CCCC1 | inactive |
| CCc1cccc(NC(=O)c2cnc(N3CCOCC3)c3ccccc23)c1 | inactive |
| COc1ccc(Cl)cc1NC(=O)c1cccc(N2C(=O)C3CC=CCC3C2=O)c1 (centres undefined) | inactive |
| Cc1cc(C(=O)CSc2nc(N)cc(=O)[nH]2)c(C)n1Cc1ccco1 | inactive |
| O=C(Nc1cccc(S(=O)(=O)N2CCCCC2)c1)c1ccc2c(c1)OCO2 | 3.26 µM (active) |
| COC(=O)[C@]12CCCCC=C1N(Cc1ccc3c(c1)OCO3)C(=O)[C@H](CC(=O)NCc1cccs1)C2 | inactive |
| CC(=O)Nc1ccc(Nc2cc(C)nc(Nc3ccc(NC(C)=O)cc3)n2)cc1 | inactive |
| c1ccc(CCN2CN=C(Nc3nc4ccccc4o3)NC2)cc1 | 13 µM (active) |
| Cc1nn(CC(=O)Nc2ccc(N(C)C)cc2)c(C)c1[N+](=O)[O-] | inactive |
| CC1(C(=O)NS(=O)(=O)c2ccccc2)CCN1C(=O)C1CCCCC1 (centres undefined) | inactive |
| COC(=O)[C@]12CCCCC=C1N(Cc1ccco1)C(=O)[C@H](CC(=O)NCC1CCCCC1)C2 | inactive |
| Nc1ccc(/C=C/c2ccnc3ccccc23)c([N+](=O)[O-])c1 | inactive |
| Cc1cc([N+](=O)[O-])ccc1NS(=O)(=O)c1ccccc1 | inactive |
| O=C(Nc1cccc2ccccc12)c1[nH]c(-c2ccccc2)c2c1C(=O)N(C1CC1)C2=O | inactive |
| COc1ccccc1N1CCN(C2C(=O)c3ccccc3N2C(C)=O)CC1 (centres undefined) | inactive |
| c1ccc(Cc2c(-c3ccco3)nc3c4ccccc4ccn23)cc1 | inactive |
| O=C(NC1CCN(Cc2ccccc2)CC1)c1cc(Br)c(Br)[nH]1 | inactive |
| CCCC1=Nc2cc(C(=O)NCc3ccco3)ccc2Sc2ccccc21 | 4.11 µM (active) |
| Cc1ccc(C(=O)CSc2nc(-c3ccccc3)nc3c2CCCC3)c(C)c1 | inactive |
| O=C(CC[C@H]1O[C@@H](n2ccc(=O)[nH]c2=O)[C@H](O)[C@@H]1O)N[C@H](Cc1ccccc1)C(=O)NCc1ccco1 | inactive |
| Cc1cccc(-n2ccnc2SCC(=O)Nc2cccc3ccccc23)c1C | inactive |
| CCCCNC(=O)CCNC(=O)c1ccc(C(C)(C)C)cc1 | 14.6 µM (active) |

| Compound | Potency |
| --- | --- |
| CCOC(=O)c1csc(NC(=O)c2ccc(S(=O)(=O)N3CCCC3)cc2)n1 | inactive |
| N#Cc1ccccc1NC(=O)c1cccc(COc2ccc(Cl)cc2Cl)c1 | inactive |
| COc1ccc(-c2noc(CSc3nc(C)cc(=O)[nH]3)n2)cc1OC | inactive |
| O=C(NC(=O)c1ccccc1)Nc1ccccc1O | inactive |
| CC(C)Cn1c(N)c(C(=O)NCc2cccs2)c2nc3ccccc3nc21 | 10.3 µM (active) |
| COc1cc2c3c(c1)/C(=C1/SC(=S)NC1=O)C(=O)N3C(C)(C)C=C2C | 9.2 µM (active) |
| Cc1cccc(N(Cc2ccccc2)C(=O)c2cc(S(=O)(=O)N3CCOCC3)ccc2F)c1 | inactive |
| CCOC(=O)c1c(C)oc2ccc(OCC(=O)N(CC)CC)cc12 | inactive |
| N#Cc1ccc(C(C(=O)NCc2ccccc2)n2c(=O)c(-c3ccco3)nc3ccccc32)cc1 (centres undefined) | inactive |
| O=C(CSc1ncc(CO)n1Cc1ccc(F)cc1)NCc1ccco1 | inactive |
| COC(=O)c1c(NC(=O)c2ccc(Cl)c(Cl)c2)sc2c1CCCC2 | inactive |
| O=c1cc(CSc2ncn[nH]2)[nH]c2ccc(F)cc12 | inactive |
| Cc1ccc(NS(=O)(=O)c2ccc3c(c2)oc(=O)n3C)c(C)c1 | inactive |
| CC(C)Cn1c(=O)c2ccccc2n2c(-c3cccc(Cl)c3)nnc12 | inactive |
| O=C(Oc1ccc(-c2nc(-c3ccccn3)no2)cc1)c1ccccc1 | 7.31 µM (active) |
| O=S1(=O)CC(N2CCN(c3ccccn3)CC2)CN1Cc1ccc(F)cc1 (centres undefined) | inactive |
| C=CCn1c(C)cc(C2=NNC(=NCC)SC2)c1C | inactive |
| Cn1c(=O)[nH]c(=O)c2c1nc(Br)n2CCCCSc1nc2ccccc2o1 | inactive |
| Cc1nc(CNS(=O)(=O)c2cccnc2)cs1 | inactive |
| Cc1ccc(-n2c(C)cc(/C=N/Nc3ccc([N+](=O)[O-])cn3)c2C)c(C)c1 | inactive |
| O=C(CSc1nc2cccc(F)c2c(=O)n1-c1ccccc1)Nc1ccc2c(c1)CCC2 | inactive |
| CC(Sc1nnc2c(n1)C1CCC2(C)C1(C)C)C(=O)Nc1ccccc1 (centres undefined) | 20.6 µM (active) |
| C[C@H]1CN([C@@H](C)CO)C(=O)CCCn2nncc2CO[C@@H]1CN(C)Cc1ccc(Oc2ccccc2)cc1 | inactive |
| Cc1ccc(S(=O)(=O)Oc2ccc(/C=N/NC(=O)c3ccncc3)cc2)cc1 | inactive |
| CC(=O)Nc1cccc(-c2ccnc3c2CC(C)(C(=O)NCc2ccccc2)O3)c1 (centres undefined) | 16.4 µM (active) |

| Compound | Potency |
| --- | --- |
| O=C1c2ccccc2C(=O)c2c1cccc2N1CCN(C/C=C/c2ccccc2)CC1 | inactive |
| CCC1=Nc2cc(C(=O)NCCCN3CCOCC3)ccc2Sc2ccc(Br)cc21 | inactive |
| O=C(CNCc1ccc(F)cc1)Nc1ccccc1-c1ccccc1 | 13 µM (active) |
| COc1ccc(C(=O)NC(=S)NNC(=O)c2c(-c3ccccc3)noc2C)cc1 | 6.51 µM (active) |
| COc1ccc2cc(C(=O)O)n(CC(=O)c3ccccc3)c2c1 | inactive |
| COc1ccc(S(=O)(=O)N2CCC(C(=O)N3CCCC3)CC2)cc1C | inactive |
| CCCN1CCN(C(=O)CCCNC(=O)c2ccc(Cl)cc2)CC1 | inactive |
| CC(NC(=O)c1ccccc1F)c1cccc2ccccc12 (centres undefined) | inactive |
| CCOc1cc(-c2nnc(SCC(=O)NC3CCCC3)nc2-c2ccc(OC)c(OCC)c2)ccc1OC | inactive |
| N#CC1=C(SCc2ccccc2)NC(=O)C(C#N)C12CCCC2 (centres undefined) | 14.6 µM (active) |
| Cc1cccc(-c2cnc(C(O)c3ccc4ccccc4c3)[nH]2)c1 (centres undefined) | inactive |
| Cc1ccc(C)c(N2CCN(C(=O)CN3C(=O)COc4ccc(S(=O)(=O)N5CCCCCC5)cc43)CC2)c1 | inactive |
| O=C(CSc1ccccc1)Nc1cccc(S(=O)(=O)N2CCCCC2)c1 | inactive |
| CC(=O)C[C@@H]1OC[C@H](CO)N1S(=O)(=O)c1ccc(C)cc1 | inactive |
| COc1cc(Br)cc2cc(S(=O)(=O)c3ccccc3)c(=O)oc12 | inactive |
| O=S(=O)(c1ccc(SCc2ccc(Br)cc2)nc1)N1CCOCC1 | 13 µM (active) |
| CCC(=O)N1c2ccccc2CC1C(=O)N1CCN(c2cccc(OC)c2)CC1 (centres undefined) | inactive |
| CN(c1ccccc1)S(=O)(=O)c1cc(C(=O)OCC(=O)N2CCN(C(=O)c3ccco3)CC2)ccc1Cl | inactive |
| O=C(NC1CCCC1)C1CCN(C(=O)Nc2cccc(Cl)c2)CC1 | inactive |
| CCCNC(=O)c1cc(C2CCCCN2C(=O)OC)on1 (centres undefined) | inactive |
| Oc1c(C(c2ccccn2)N2CCOCC2)ccc2cccnc12 (centres undefined) | inactive |
| CCCNC(=O)c1cc(C2CCCN(C(=O)c3ccc4c(c3)CCO4)C2)on1 (centres undefined) | inactive |
| CNc1cnc(-c2cc(OC)c(OC)c(OC)c2)cn1 | inactive |
| NS(=O)(=O)c1ccc(CCNC(=O)CCCCCn2c(=O)[nH]c3ccccc3c2=O)cc1 | inactive |
